High-throughput results from PubChem BioAssay.
Pf apPOL inh – Pf-apPOL DNA polymerase inhibition. Recombinant Pf-apPOL, molecular beacon fluorescence, 1.5 h. actives 0.25% (n = 210,000). inhibition, % at 10 µM
mHTT CaM bind – mHTT-calmodulin interaction abrogation; P42858; AlphaScreen His-mHTT/GST-CaM binding, luminescence; inhibition, % at 15 µM; actives 3.6% (n = 190,000);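 note: 0% = both proteins with DMSO and 100% = one protein alone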
Active calls of the source: *; i = inactive; x = not tested or not shown; + = active, no number. The entries come from a sample that favours hits as a whole. Cut-off read from the data, not from the text of the source: active = inhibition above about 50%; inactive = the rest.

SMILES	Pf apPOL inh	mHTT CaM bind
CCOc1ccc(C(Nc2ccccn2)c2ccc3ccc(C)nc3c2O)cc1C (centres undefined)	25	75*
CC1(C)CC(CCNS(=O)(=O)CC23CCC(CC2=O)C3(C)C)CC(C)(C)N1 (centres undefined)	-8	1
COc1cc(-c2c(C#N)c(N)n3c(nc4ccccc43)c2C#N)ccc1OCC#N	0	69*
O=[N+]([O-])c1cccc(CSc2ccc3nnc(-c4ccccn4)n3n2)c1	9	98*
OC(COCC(c1ccccc1)c1ccccc1)Cn1cnc2ccccc21 (centres undefined)	-4	56*
Cc1ccc(S(=O)(=O)N2CCCC(C)(C(=O)NCc3ccc(F)cc3)C2)cc1 (centres undefined)	0	-2
Cc1ccccc1C=C1SC(=S)N(C(CCC(=O)O)C(=O)O)C1=O (centres undefined)	-19	21
CCCCC1(C)OC(=O)C(=Cc2ccc(F)cc2)C(=O)O1 (centres undefined)	-7	10
Nc1ccc2nc(CCc3nc4ccc(N)cc4[nH]3)[nH]c2c1	-3	35
O=C(O)C1OCCc2ccccc21 (centres undefined)	0	1
COc1cc(/C=C2\C(=O)Nc3ccc(Br)cc32)cc(Br)c1OC	-5	59*
Cc1ccc(NC(=O)C2CC(=O)N(CCc3c[nH]c4ccc(F)cc34)C2)cc1C (centres undefined)	-4	27
CCc1ccc(CNC(=O)C(=O)Nc2ccccc2F)cc1	70*	-4
CC(C)Cn1c(C2CCN(C(=O)c3ccnn3C)C2)nc2ccncc21 (centres undefined)	2	-3
C=CCn1c(=N)n(CC(=O)c2ccc(-c3ccccc3)cc2)c2ccccc21	-2	52*
O=C(NCc1ccco1)C1CCN(Cc2cc3ccccc3n2Cc2ccccc2)CC1	3	73*
CCOc1ccccc1CN1CCc2nc(N3CCN(CC)CC3)ncc2C1	-1	26
Cc1cc(OCC(=O)NC(C)C)ccc1Cl	2	90*
O=C1CCC(=O)N1CN(Cc1ccccc1)CN1C(=O)CCC1=O	0	-4
COc1cc(O)c(C(CC(=O)N2CCCC2)c2ccc(N(C)C)cc2)c(OC)c1 (centres undefined)	-4	35
CCOc1ccc(C(=O)Nc2ccc(-n3nncc3C(C)(C)C)cc2)cc1	-5	10
O=C(Nc1cccc(Cl)c1)Nc1nccn(-c2ccccc2)c1=O	1	-6
COc1cccc(C2C(C#N)=C(N)Oc3n[nH]c(-c4ccc(Br)cc4)c32)c1OC (centres undefined)	0	49
O=C(c1cccnc1)N1CCC(c2nncn2-c2ccccc2)CC1	0	-10
COc1ccc(N(CC(=O)Nc2ccc(Br)c(C)c2)S(C)(=O)=O)c(OC)c1	0	54*
SMILES	Pf apPOL inh	mHTT CaM bind
COc1ccc(OC)c(NC(=O)N2CCC3(CC2)Nc2ccccc2-n2cccc23)c1	9	54*
Oc1ccc(C=Nc2ccc(Nc3ccccc3)cc2)cc1	-3	100*
O=C1CSC(c2cn(-c3ccccc3)nc2-c2cc3ccccc3oc2=O)N1CC1CCCO1 (centres undefined)	-4	58*
CC(C)NC(=O)c1ccc2ncc3c(=O)n(-c4ccc(Cl)cc4)[nH]c3c2c1	2	51*
O=C(Nc1ccc(-n2nc(C(F)(F)F)cc2C(F)(F)F)cc1)c1ccc(OC(F)(F)F)cc1	5	x
COc1cc(NC(=O)C2CCCN(C(=O)c3cc(C)cc(C)c3)C2)cc(OC)c1 (centres undefined)	-1	0
CC(C)CN1CCC(=O)N([C@H](COc2ccccc2)Cc2ccccc2)CC1	-6	19
Cc1ccc(-n2nc(C)c3c2OC(N)=C(C#N)C3c2ccccc2[N+](=O)[O-])cc1 (centres undefined)	-3	9
Clc1cccc(Cl)c1CNc1ccc2c(c1)OCO2	-3	69*
CC(C)NC(=O)c1csc(COc2ccc(Cl)cc2)n1	-9	-5
CC(=O)N1CCc2sccc2C1c1ccccc1C (centres undefined)	-3	11
Cc1cc(C(=O)NCc2ccccn2)c(C)n1CCN(C)C	-7	8
CC(=O)N(C1=C(N2CCCCC2)C(=O)c2ccccc2C1=O)c1cccc(Cl)c1	3	76*
COc1ccc(C(=O)C[n+]2cc(Br)cc3ccccc32)cc1[N+](=O)[O-]	0	44
CN(C(=O)Cc1c[nH]c2ccccc12)C(C(=O)Nc1ccc2c(c1)OCCO2)c1ccccc1 (centres undefined)	-3	42
Cc1cc(C)cc(C(=O)N2CCCC(C(=O)NC3CC3)C2)c1 (centres undefined)	-1	2
CCCCC[C@@H](C)N1C[C@H](COCc2ccccc2)Oc2cc(N3CCC[C@@H]3CO)ccc2S1(=O)=O	-8	24
CN1CCCn2nc(CNS(=O)(=O)c3cccc(F)c3)cc2C1=O	-4	-10
COc1ccccc1C(CC(=O)O)c1ccc2c(c1)OCO2 (centres undefined)	-7	-1
CCc1[nH]nc(-c2ccc(F)c(F)c2)c1NC(=O)COC	-3	97*
COC(=O)c1c(-c2c(Cl)cccc2Cl)noc1C(=O)NN=Cc1ccc([N+](=O)[O-])s1	-15	x
CCc1ccc(C(c2ccc(CC)o2)c2cc3c(cc2[N+](=O)[O-])OCO3)o1	-8	84*
Cc1cc(C)cc(N2CC(C(=O)N(C)Cc3ccccc3)CC2=O)c1 (centres undefined)	-3	4
COc1ccc(NC(=O)C[C@H]2C(=O)N(c3ccccc3)C[C@@H]2Cc2ccccc2)cc1	-7	18
O=C(NCC1CN(c2ccccc2)C(=O)O1)Nc1ccccc1Cl (centres undefined)	-2	-10
SMILES	Pf apPOL inh	mHTT CaM bind
N#C/C(=C\c1cccc(Br)c1)c1nn(CCO)c(N)c1C#N	-5	3
COc1ccc(C(=O)Nc2ccc(-c3nc4ncccc4o3)cc2)cc1[N+](=O)[O-]	-11	-4
Oc1ccc(/C=N/n2cnnc2)c(O)c1	x	i
CNc1nc2ccc(C)cn2c(=O)c1C=Nc1cccc(Cl)c1	-4	1
CCC(C)NC(=O)N1CCc2c(c(-c3nc(C)no3)nn2C)C1 (centres undefined)	-7	-6
CCS(=O)(=O)N1CCN(c2ccc([N+](=O)[O-])c(NC3CC3)c2)CC1	-8	0
O=C(CC(NCc1ccccn1)C(=O)O)Nc1cc(Cl)ccc1Cl (centres undefined)	-1	100*
CC(=O)c1c(C)oc2c1c1c(c3ccccc32)OCN(C2CCCCC2)C1	1	6
COc1cccc(C(=O)C=C2NC(=O)CS2)c1	-7	x
Cc1ccc(Cl)cc1N1CCN(C(=O)Cc2c(C(=O)O)[nH]c3ccc(Cl)cc23)CC1	0	98*
Cc1ccc(-n2c(O)c(C=C3C=CC=N3)c(=O)[nH]c2=O)cc1	0	12
CCOc1ccc(C(O)c2nccn2C)cc1 (centres undefined)	1	-2
O=C(c1c(F)cccc1F)N1CCN(c2ccc([N+](=O)[O-])cc2F)CC1	2	9
COc1ccc(OC)c(Nc2nc(-c3c(C)nc4ncccn34)cs2)c1	-7	82*
CCOC(=O)c1ccc(NS(=O)(=O)c2ccc3[nH]c4c(c3c2)CCCC4)cc1	-1	87*
CC(C)(C)Nc1nc(Cl)nc(Nc2cccc([N+](=O)[O-])c2)n1	30	40
Cc1nc(-c2cnccn2)nc2c1CCC(=O)N2Cc1ccncc1	59*	60*
O=C(Nc1cccc2cccnc12)c1cccc([N+](=O)[O-])c1	1	-1
COc1ccc(C2CC(O)(c3ccccc3)Oc3c(C)ccc(C)c32)cc1 (centres undefined)	-6	46
